TRPML1 agonist: qHTS for Agonists of the Human Mucolipin Transient Receptor Potential 1 (TRPML1) | activation, % (no concentration beside the values) | AID 624414, 2012 | TRPML1-expressing cells, Ca2+ dye fluorescence, FDSS | actives 0.12% (n = 410,000); in the data active means activation above about 50%; further: 0% is about no effect
Target sequence (Q9GZU1 whole entry, looked up): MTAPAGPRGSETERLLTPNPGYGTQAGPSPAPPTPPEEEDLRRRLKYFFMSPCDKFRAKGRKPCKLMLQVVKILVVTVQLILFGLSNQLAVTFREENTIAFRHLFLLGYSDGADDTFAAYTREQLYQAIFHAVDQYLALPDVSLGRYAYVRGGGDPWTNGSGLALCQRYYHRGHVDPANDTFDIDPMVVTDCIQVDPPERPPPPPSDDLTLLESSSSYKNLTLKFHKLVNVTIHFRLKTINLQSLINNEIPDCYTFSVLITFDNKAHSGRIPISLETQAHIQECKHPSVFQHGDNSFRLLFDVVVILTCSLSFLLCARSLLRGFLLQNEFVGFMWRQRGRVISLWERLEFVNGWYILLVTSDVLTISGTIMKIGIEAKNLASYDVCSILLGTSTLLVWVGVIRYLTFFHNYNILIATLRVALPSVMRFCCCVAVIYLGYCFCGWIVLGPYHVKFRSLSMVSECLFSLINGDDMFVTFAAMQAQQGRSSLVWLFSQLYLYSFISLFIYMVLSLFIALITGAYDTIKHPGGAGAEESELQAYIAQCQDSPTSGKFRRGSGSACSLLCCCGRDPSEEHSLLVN
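Kinetic FDSS Ca2+ read in Tet-induced TRPML1-DL cells (ABD Ca8 dye plus quencher, 45-90 min RT loading): baseline, then compound, then 110 s agonist window; EC80 agonist 54-4 at 4uM final added afterwards for a 110 s antagonist window.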
TRHR ag: qHTS for Small Molecule Agonists and Allosteric Enhancers of Human TRH Receptor: Primary Screen for Agonists; actives 0.18% (n = 360,000); Thyrotropin-releasing hormone receptor (Homo sapiens), P34981; TRHR cells, calcium flux fluo-8, FDSS agonist mode; activation, % at 2 µM; in the data active means activation above about 30%; further: 0% is about no effect
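In this calcium-flux screen, cells bearing human TRHR are dye-loaded with fluo-8, baselined for 10 cycles, then exposed to library compounds; positive kinetic calcium responses during the agonist phase mark hits, with TRH as control.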
KCNH2 3.1 block: qHTS for Inhibitors of KCHN2 3.1: Mutant qHTS | Potassium voltage-gated channel subfamily H member 2, brain isoform KCNH2 3.1 (human) | U2OS KCNH2 3.1, thallium flux FluxOr; hits give low values | activity change, % (tested at about 1.8 µM) | actives 0.95% (n = 340,000);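 active means maximum activity change below -70%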;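 further: thallium influx rate constant from kinetic fluorescence after stimulation buffer; on the % scale 0 is the no-effect control and ±100 the full control effect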
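FluxOr-based Tl+ influx in U2OS cells transduced with KCNH2 3.1 virus; rate constants normalized to DMSO controls.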
TRHR enhancer: qHTS for Small Molecule Agonists and Allosteric Enhancers of Human TRH Receptor: Primary Screen for Enhancers. enhancement, % at 2 µM. Thyrotropin-releasing hormone receptor (Homo sapiens), P34981. TRHR cells, fluo-8 calcium fluorescence, EC20 TRH enhancement. actives 0.66% (n = 360,000); in the data active means enhancement above about 30%; further: 0% is about no effect
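Enhancer read-out: after compound pinning and an initial kinetic agonist-mode read, an EC20 of TRH (10 nM final) was injected and fluo-8 calcium signal (Ex 480/Em 530) followed at 1 s/cycle for 100 cycles in TRHR-expressing cells.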
KCNH2 WT inh: qHTS for Inhibitors of KCHN2 3.1: Wildtype qHTS | Voltage-gated inwardly rectifying potassium channel KCNH2 (Homo sapiens), Q12809 | U2OS, BacMam KCNH2, thallium flux FluxOr; hits give low values | activity change, % at 1.84 µM | actives 0.37% (n = 340,000);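 active means maximum activity change below -70%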; further: on the % scale 0 is the no-effect control and ±100 the full control effect
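U2OS cells were transduced with wild-type KCNH2 virus (2.03 x 10^8 / mL) for 4 h at room temperature, then cultured overnight at 37 C. Thallium flux was read with FluxOr dye. Rate constants were normalized to DMSO controls.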
TRPML1 inh: qHTS for Inhibitors of the Human Mucolipin Transient Receptor Potential 1 (TRPML1). Mucolipin-1 (Homo sapiens), Q9GZU1. TRPML1-inducible cells, Ca2+ dye fluorescence, FDSS; hits give low values; inhibition of EC80 agonist-evoked calcium signal. activity change, negative = inhibition, % (test concentration not listed). actives 0.02% (n = 390,000); in the data active means activity change below about -50%;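 further: stimulus is agonist 54-4 at its EC80 concentration; on the % scale 0 is the no-effect control and ±100 the full control effect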
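TRPML1-DL cells, Tet-induced overnight (~16 h, 37 °C) at 1,500 cells/well, were loaded with Ca8 no-wash dye plus quencher for 45-90 min at room temperature. Compounds were pinned during FDSS kinetic reading; agonist 54-4 at EC80 (4 uM final) then added.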
Numbers without * were called inactive; ? = inconclusive; · = no result shown. This is a sample that favours compounds with a hit; in the whole collection about 1.7% have one here.

SMILES	TRPML1 agonist	TRHR ag	KCNH2 3.1 block	TRHR enhancer	KCNH2 WT inh	TRPML1 inh
COc1ccc(/C=N/N2CCN(Cc3ccccc3)CC2)cc1	·	-1.0	23.3	4.6	6.2	·
Cc1cc(C)cc(NC(=O)Cc2csc(COc3cccc(C)c3)n2)c1	1.5	-0.3	·	37.5*	·	0.5
COc1ccc(CN(C)[C@H]2C[C@H]3c4[nH]c5ccccc5c4CCN3C[C@H]2[C@H](C)O)cc1	-0.4	·	-81.3*	·	-47.8	0.3
COc1cc(-c2cc(-c3nnco3)c3ccccc3n2)cc(OC)c1OC	0.9	-1.2	-1.7	-1.2	-25.7	11.6
CCn1nc(C)c(CN2CCC(C(=O)Nc3cccc(-c4cccc(F)c4)c3)CC2)c1C	12.5	0.7	-78.4*	0.0	?	20.7
Cc1ccc(S(=O)(=O)NCC(=O)OCc2csc(-c3ccccc3)n2)cc1	1.1	-0.9	-4.5	33.1*	-14.2	-9.8
COc1ccc(CN2CCC(n3nccc3NC(=O)CCc3ccccc3)CC2)c(C)c1C	-0.5	-0.9	-80.7*	0.4	-0.3	5.3
O=C(O)C1C2C=CC(C2)C1C(=O)NCCCn1ccnc1 (centres undefined)	0.0	0.1	2.6	-7.5	1.2	18.0
COc1ccc2oc(C(=O)OCC(=O)Nc3ccc(NC(C)=O)cc3)c(C)c2c1	1.0	0.6	6.5	37.9*	-4.6	10.5
O=C(CCS(=O)(=O)Cc1ccc(Cl)cc1)NCCCN1CCN(c2ccccc2F)CC1	3.3	-0.6	-4.4	32.9*	6.2	-9.2
CCCCCC(=O)C(=O)c1ccc(O)cc1O	4.7	-1.0	-4.9	33.7*	5.8	25.0
Nc1ccc(CCn2ccnc2)cc1	0.9	0.8	-14.8	-2.1	4.9	-11.9
COC(=O)c1cc2n(n1)CCN(Cc1ccc(C)cc1)C2=O	-0.8	0.1	1.0	7.6	-2.7	3.8
CC(C)CCc1noc(CN(CC2CCC2)CC2CCCO2)n1 (centres undefined)	·	-2.3	-71.9*	-4.9	-11.5	·
CN(Cc1ccno1)Cc1cn(Cc2ccccc2)nc1-c1ccc2c(c1)OCO2	0.5	-2.0	-94.9*	10.1	-14.1	-18.0
Clc1ccc(CN2C3=NCCCN3c3ccccc32)cc1Cl	1.6	0.9	-104.3*	-6.9	-84.7*	5.6
FC(F)(F)c1cc(C(F)(F)F)c2ccc(N3CCN(c4ccc(Cl)cc4)CC3)nc2n1	-0.3	1.1	-89.6*	0.2	1.0	12.2
CC(=O)Nc1ccc(SCC(=O)c2cc(C)n(-c3ccccc3F)c2C)cc1	2.7	-0.8	0.4	1.0	-9.1	7.8
CCC1NC(=O)c2cccnc2-n2c1nc1ccc(F)cc1c2=O (centres undefined)	0.0	·	-6.0	·	-3.4	-2.1
CCN(CCN(C)C)C(=O)C1CCN(S(=O)(=O)c2c(C)noc2/C=C/c2ccccc2F)CC1	7.1	2.4	-19.8	-2.2	33.8	-5.8
c1ccc2c(c1)ccn2-n1ccc2ccccc21	0.9	·	·	·	·	·
O=C(N[C@H](Cc1cc(=O)[nH]c2ccccc12)C(=O)O)c1ccc(Cl)cc1	-0.4	0.1	-4.5	-9.7	-3.9	-15.9
COc1ccccc1-c1c(C)nn2c(-c3ccccc3)cc(C)nc12	4.6	0.2	-9.8	-1.2	5.4	-0.4
CCCCNC(=O)CN1CCN(Cc2ccc3cc(OC)ccc3c2)CC1	1.3	-1.2	-83.5*	2.3	-15.4	0.3
COC(=O)c1ccc(CN2CCCC(C(=O)c3ccccc3OC)C2)cc1 (centres undefined)	0.9	-1.1	2.0	-12.2	28.8	-13.9
SMILES	TRPML1 agonist	TRHR ag	KCNH2 3.1 block	TRHR enhancer	KCNH2 WT inh	TRPML1 inh
CC(C)Sc1nc2ccccc2[nH]1	-0.1	-1.3	-110.2*	0.5	11.9	-7.1
CC(=O)CN1Cc2ccccc2/C1=N\C(=O)Nc1ccccc1	0.7	-0.4	-78.4*	-0.7	0.2	-11.2
COc1ccc(NC(=O)Cn2c(=O)n(Cc3ccccc3Cl)c(=O)c3cc(OC)c(OC)cc32)cc1OC	-0.4	0.2	·	1.2	·	-5.6
CCc1ccccc1NC(=O)CSc1nnc(C2CC2)n1CC1CCCO1 (centres undefined)	0.0	-1.7	1.0	30.8*	-5.7	18.5
CCN(CC)CCCCN1c2ccccc2Sc2ccccc21	2.8	1.6	-72.5*	-8.3	9.4	9.0
CCC(Oc1ccc(Br)cc1)C(=O)N1CCN(c2ncccn2)CC1 (centres undefined)	-0.1	-0.7	-13.3	11.0	1.2	2.5
O=S(=O)(NC1CCCCC1)c1ccc(N2CCOCC2)nc1	0.7	-0.8	14.5	-12.4	15.3	4.2
COc1ccc(N2Cc3ccccc3/C2=N\C(=O)Nc2ccccc2)cc1	0.1	0.3	-1.9	0.7	2.0	-0.9
COc1cccc(N(CC(=O)NCC2CCCO2)C(=O)CNS(=O)(=O)c2ccccc2)c1 (centres undefined)	-0.1	1.2	-70.3*	-1.6	-8.2	-15.8
CC(NCc1ccccc1)C1COc2ccccc2O1 (centres undefined)	1.3	0.0	-17.3	31.3*	-1.5	-0.1
CN(C)c1ccnc(Nc2ccccc2)c1C#N	-0.3	-0.6	-89.6*	-0.9	-9.6	-5.2
CCOc1ccc(NC(=O)CCC(=O)NNS(=O)(=O)c2ccccc2[N+](=O)[O-])cc1	-0.1	102.1*	6.3	4.2	9.7	-20.4
CN(CC(=O)Nc1ccccc1Cl)CC(=O)Nc1cccc2ccccc12	1.9	·	-12.4	·	0.6	26.4
CCOC(=O)C1(CCOc2ccccc2)CCN(Cc2cccc(-n3cccn3)c2)CC1	2.8	0.7	-98.4*	-6.4	·	2.4
CSc1ccc(CN2CCC(n3nccc3NC(=O)CCCc3ccccc3)CC2)cc1	0.1	0.6	-113.8*	-2.9	-111.8*	12.9
COc1ccc(C(=O)CCC(=O)NC2=NCCS2)cc1	0.7	0.7	22.3	-2.4	-4.0	-9.1

High-throughput results from PubChem.
